For twelve compounds, outcome and AC50 results are on record in PubChem BioAssay (EPA / NIEHS).

Records with an inconclusive call do not appear. Calls of active or inactive are those of the source. The calls were made as follows, unless noted: active = hit-call score of the fitted dose curve at least 0.9, where 1 is the maximum; inconclusive = response in the unintended direction; inactive = score below 0.9.

The term AC50 denotes the midpoint of the concentration-response curve, whichever way the signal moves.

The nature of assay [1]: Tanguay_ZF_120hpf_PE_legacy: (Legacy) Oregon State University Tanguay Lab 120 Hour Post-fertilization zebrafish Assay for Pericardial Edema (AID 2283640). Summed up: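 Static waterborne exposure, 5D wild-type embryos, 28C, to 120 hpf; final DMSO 0.64% (vol/vol). Binary PE call at 120 hpf by brightfield; fitted upward vs DMSO baseline. 5uM trimethyltin chloride as positive control.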

Assay [2] can be described thus: Tanguay_ZF_120hpf_BRAI_legacy: (Legacy) Oregon State University Tanguay Lab 120 Hour Post-fertilization zebrafish Assay for Brain Malformation (AID 2283641). The method in brief:
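Read-out: binary brain morphology call at 120 hpf (brightfield), fitted in gain-of-signal direction vs DMSO. Wild-type Tropical 5D embryos, static exposure, 28C, 0.64% DMSO final; 5uM trimethyltin chloride as positive control.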

Assay [3] can be described thus: Tanguay_ZF_120hpf_SOMI_legacy: (Legacy) Oregon State University Tanguay Lab 120 Hour Post-fertilization zebrafish Assay for Somite Malformation (AID 2283647). The method in brief: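 Binary brightfield scoring of somite defects at 120 hpf in 5D wild-type larvae; one dechorionated embryo per well, static exposure from 6 hpf, 28C, sealed and dark. Final DMSO 0.64%; trimethyltin chloride 5uM positive control.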

Assay [4] can be described thus: Tanguay_ZF_120hpf_PFIN_legacy: (Legacy) Oregon State University Tanguay Lab 120 Hour Post-fertilization zebrafish Assay for Pectoral Fin Malformation (AID 2283648).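 Also: each larva judged yes or no for fin defect by brightfield with dead larvae skipped.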 The method in brief: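 Dechorionated Tropical 5D wild-type zebrafish embryos, one per well, statically exposed from 6 to 120 hpf at 28C with 0.64% DMSO final. Pectoral fin malformation scored present/absent by brightfield at 120 hpf; not scored in dead embryos.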

Assay [5] in a line: Tanguay_ZF_120hpf_CFIN_legacy: (Legacy) Oregon State University Tanguay Lab 120 Hour Post-fertilization zebrafish Assay for Caudal Fin Malformation (AID 2283649). The method in brief:
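Dechorionated 5D wild-type zebrafish, static exposure 6–120 hpf, 28C, sealed and dark, 0.64% v/v DMSO final. Binary fin-malformation call at 120 hpf, brightfield; gain of signal vs DMSO baseline.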

Assay [6] can be described thus: Tanguay_ZF_120hpf_PIG_legacy: (Legacy) Oregon State University Tanguay Lab 120 Hour Post-fertilization zebrafish Assay for Pigmentation Malformation (AID 2283650). The method in brief:
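Dechorionated Tropical 5D wild-type embryos, one per well from 6 hpf, statically exposed at 28C in the dark until 120 hpf, 0.64% DMSO final. Pigmentation scored present/absent by brightfield microscopy; dead embryos not scored; fitted versus DMSO.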

Assay [7] can be described thus: Tanguay_ZF_120hpf_CIRC_legacy: (Legacy) Oregon State University Tanguay Lab 120 Hour Post-fertilization zebrafish Assay for Circulatory Malformation (AID 2283651). Summed up: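 Read-out: presence or absence of circulatory malformation at 120 hpf, scored by brightfield microscopy, fitted in the gain-of-signal direction against DMSO baseline. Wild-type 5D larvae were exposed from 6 hpf after enzymatic chorion removal.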

A short description of assay [8]: Tanguay_ZF_120hpf_SWIM_legacy: (Legacy) Oregon State University Tanguay Lab 120 Hour Post-fertilization zebrafish Assay for Swim Bladder Malformation (AID 2283654).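 Also: swim bladder malformation in each larva scored yes or no under brightfield.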 Summed up:
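Dechorionated wild-type Tropical 5D zebrafish embryos, one per well from 6 hpf, were statically exposed at 28C until 120 hpf in 0.64% DMSO. Swim bladder malformation scored as present/absent by brightfield microscopy; not scored in dead larvae.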

A short description of assay [9]: Tanguay_ZF_120hpf_TRUN_legacy: (Legacy) Oregon State University Tanguay Lab 120 Hour Post-fertilization zebrafish Assay for Truncated Body (AID 2283655). The method in brief:
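Whole-embryo zebrafish screen: dechorionated 5D embryos, static exposure 6–120 hpf, 28C, sealed foil-covered plates, 0.64% DMSO. Binary truncation call; gain of signal versus DMSO baseline.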

The nature of assay [10]: Tanguay_ZF_120hpf_NC_legacy: (Legacy) Oregon State University Tanguay Lab 120 Hour Post-fertilization zebrafish Assay for Notochord and Tail Malformation (AID 2283656). Summed up:
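Dechorionated Tropical 5D wild-type zebrafish embryos, one per well from 6 hpf, statically exposed to 120 hpf at 28C in 0.64% DMSO final. Notochord distortion scored present/absent by brightfield; dead embryos excluded.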

Read-out in assay [11]: Broad substrate specificity ATP-binding cassette transporter ABCG2 (Homo sapiens) (UniProt Q9UNQ0)
The assay is described as follows: CLD_ABCG2_6hr: CellzDirect (CLD) Gene Expression Assay for ABC Transporter (ABCG2) at 6 hours (AID 2283660). Summed up:
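Primary human hepatocytes dosed daily with chemicals at multiple concentrations (0.2% DMSO vehicle), harvested 6 h after dosing. ABCG2 mRNA induction read by quantitative nuclease protection assay (qNPA) chemiluminescence; gain of signal fitted against DMSO baseline.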

Read-out in assay [12]: solute carrier (SLC22A6), SLC22A6 (gene 9356)
Put plainly: LTEA_HepaRG_SLC22A6: Life Technologies and Expression Analysis (LTEA) Assay for solute carrier (SLC22A6) using HepaRG (AID 2283653; active = hit-call score of the fitted dose curve at least 0.9, where 1 is the maximum; inactive = score below 0.9). To be noted: mRNA level, 48 h; actives raise or lower the signal. The method in brief:
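HepaRG, human liver line; 48 h chemical exposure; 8-pt half-log series from 100 uM in 0.5% DMSO, duplicate wells. Readout: TaqMan qRT-PCR of SLC22A6 mRNA, housekeeping-normalised; bidirectional curve fit vs DMSO baseline.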

Read-out in assay [13]: solute carrier (SLC10A1), SLC10A1 (gene 6554)
The assay is described as follows: LTEA_HepaRG_SLC10A1: Life Technologies and Expression Analysis (LTEA) Assay for solute carrier (SLC10A1) using HepaRG (AID 2283657; active = hit-call score of the fitted dose curve at least 0.9, where 1 is the maximum; inactive = score below 0.9). To be noted: mRNA level, 48 h; actives raise or lower the signal. Summed up: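 HepaRG cells (single lot) exposed 48 h in serum-free induction medium, 8-point half-log series from 100 uM top in 0.5% DMSO, duplicate. SLC10A1 mRNA by qRT-PCR normalised to ACTB, GAPDH, POLR2A; bidirectional fit versus DMSO.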

Read-out in assay [14]: matrix metalloproteinase-1 (MMP1), MMP1 (gene 4312)
Put plainly: LTEA_HepaRG_MMP1: Life Technologies and Expression Analysis (LTEA) Assay for matrix metalloproteinase-1 (MMP1) using HepaRG (AID 2283658; active = hit-call score of the fitted dose curve at least 0.9, where 1 is the maximum; inactive = score below 0.9). To be noted: mRNA level, 48 h; actives raise or lower the signal. Summed up: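 MMP1 transcript read by TaqMan qRT-PCR (Fluidigm array) after 48 h chemical exposure of HepaRG cells in serum-free induction medium. Eight-point half-log series, top 100 uM, 0.5% DMSO vehicle. Bidirectional curve fit against DMSO baseline.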

Assay [15] can be described thus: Tanguay_ZF_120hpf_JAW_legacy: (Legacy) Oregon State University Tanguay Lab 120 Hour Post-fertilization zebrafish Assay for Jaw Malformation (AID 2283638).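 As to AC50: active means more embryos with jaw malformation than DMSO controls.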 The method in brief: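 Binary jaw-malformation calls at 120 hpf by brightfield imaging; DMSO (0.64% v/v) = baseline. Embryos: 5D wild-type, pronase-dechorionated, one per well from 6 hpf, static exposure, 28C, sealed, dark.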

Assay [16] in a line: Tanguay_ZF_120hpf_EYE_legacy: (Legacy) Oregon State University Tanguay Lab 120 Hour Post-fertilization zebrafish Assay for Eye Malformation (AID 2283636). Summed up:
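Dechorionated Tropical 5D zebrafish embryos, one per well from 6 hpf, static exposure to 120 hpf at 28C, 0.64% DMSO. Eye malformation scored present/absent by brightfield; dead embryos not scored.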

Assay [17] has as its system Thyroperoxidase (TPO), gene 54314. The assay is described as follows: CCTE_Simmons_AUR_rTPO: CCTE's Amplex UltraRed Assay for Thyroperoxidase (TPO) Inhibition, Simmons Lab (AID 2283662).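 Also: potency for loss of signal meaning inhibition of peroxidase activity.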 Summed up:
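Cell-free peroxidase activity assay using rat thyroid gland microsomes with excess H2O2 (300 uM) and 25 uM Amplex UltraRed. Compounds tested from 5 nM to 87.5 uM; fluorescence measured after 30 min at 37C, analysed relative to DMSO baseline.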

Assay [18] can be described thus: Tanguay_ZF_120hpf_SNOU_legacy: (Legacy) Oregon State University Tanguay Lab 120 Hour Post-fertilization zebrafish Assay for Snout Malformation (AID 2283637). The method in brief: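 Dechorionated tropical 5D wild-type zebrafish embryos exposed statically from 6 to 120 hpf at 28C, one per well, in 0.64% DMSO. Snout malformation scored as present/absent by brightfield at 120 hpf; dead embryos not scored.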

Sequence of Broad substrate specificity ATP-binding cassette transporter ABCG2 (Homo sapiens) (Q9UNQ0 whole entry, looked up): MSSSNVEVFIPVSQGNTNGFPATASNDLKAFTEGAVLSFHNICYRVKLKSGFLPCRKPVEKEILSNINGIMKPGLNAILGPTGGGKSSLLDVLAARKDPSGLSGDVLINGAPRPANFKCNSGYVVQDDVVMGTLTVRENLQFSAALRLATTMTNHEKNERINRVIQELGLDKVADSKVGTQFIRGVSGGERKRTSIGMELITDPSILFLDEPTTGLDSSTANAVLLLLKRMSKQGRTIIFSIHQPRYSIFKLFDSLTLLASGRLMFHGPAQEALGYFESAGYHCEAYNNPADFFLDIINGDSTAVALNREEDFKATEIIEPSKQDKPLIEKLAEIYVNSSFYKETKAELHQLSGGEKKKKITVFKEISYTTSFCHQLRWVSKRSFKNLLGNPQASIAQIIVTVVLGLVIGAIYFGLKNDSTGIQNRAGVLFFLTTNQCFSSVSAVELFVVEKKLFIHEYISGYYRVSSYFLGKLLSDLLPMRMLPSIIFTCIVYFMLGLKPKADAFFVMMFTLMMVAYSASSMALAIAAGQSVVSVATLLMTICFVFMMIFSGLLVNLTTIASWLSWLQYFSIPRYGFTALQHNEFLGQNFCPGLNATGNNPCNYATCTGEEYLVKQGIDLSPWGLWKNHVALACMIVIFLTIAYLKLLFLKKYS

Turning to `CCCCCOC(=O)COc1cc(N2C(=O)C3=C(CCCC3)C2=O)c(F)cc1Cl`, the outcome in assay [1], in [2], in [3], in [4], in assay [5] and in assay [6] was inactive. Further, the outcome in assay [7], in [8], in assay [9], in assay [10] and in assay [11] was inactive.
Consider `O=C(O)c1ccccc1`, for which the compound was called inactive in assay [1], in [2], in assay [3], in [4], in assay [5] and in [6]. Moreover, the compound was classed as inactive in [7], in assay [12], in [8], in assay [9], in assay [10] and in assay [13]. For the same compound, the outcome in assay [14] was inactive.
As for `CCCN(CCC)c1c([N+](=O)[O-])cc(C(F)(F)F)c(N)c1[N+](=O)[O-]`, the result in assay [1], in assay [2], in assay [3], in [4], in [5] and in assay [6] was inactive. Also, the compound was classed as inactive in [7] and in assay [8].
Turning to `Cc1nn(C)c(Oc2ccccc2)c1C=NOCc1ccc(C(=O)OC(C)(C)C)cc1`, the outcome in assay [15], in assay [1], in [2], in assay [3], in [4] and in assay [5] was inactive. For the same compound, the compound was called inactive in [6], in assay [7], in [8], in assay [9] and in [11].
As for `CCC(C)OC(=O)N1CCCCC1CCO` (stereo not drawn), the call in assay [15], in [1], in assay [2], in assay [3], in [4] and in [6] was inactive. In addition, the result in assay [7], in assay [8], in assay [9] and in assay [11] was inactive.
`O=C(Nc1ccc([N+](=O)[O-])cc1Cl)c1cc(Cl)ccc1O`: the outcome in assay [16], in assay [1], in [4], in [5], in assay [6] and in assay [8] was inactive. Also, the call in assay [9] and in assay [11] was inactive. Further, the concentration at half-maximal activity (AC50) in assay [17] was 3.56 µM (active).
Consider `Oc1ccc(C(c2ccc(O)cc2)C(Cl)(Cl)Cl)cc1`, for which the call in assay [16], in assay [1], in [2], in assay [4] and in assay [5] was inactive. Also, the AC50 is 117 µM (active) in [15]; 86.3 µM (active) in assay [3]; 202 µM (active) in assay [6]; 202 µM (active) in assay [7]; 202 µM (active) in assay [8]; 69.5 µM (active) in assay [9]. For the same compound, the AC50 in assay [17] is 4.87 µM (active).
Consider `CC(=O)S[C@@H]1CC2=CC(=O)CC[C@]2(C)[C@H]2CC[C@@]3(C)[C@@H](CC[C@@]34CCC(=O)O4)[C@H]12`, for which the call in [18], in [15], in [4], in assay [5], in assay [6] and in assay [7] was inactive. Besides, the call in [8] and in assay [9] was inactive.
Take `CCOC(=O)C(C)Oc1ccc(Oc2cnc3cc(Cl)ccc3n2)cc1` (stereo not drawn): the result in assay [16], in assay [18], in [1], in assay [2], in assay [3] and in [4] was inactive. The outcome in assay [5], in [6], in assay [7], in [8], in assay [9] and in assay [10] was inactive. For the same compound, in assay [11], the outcome was inactive.
Turning to `C=CCOC(Cn1ccnc1)c1ccc(Cl)cc1Cl` (stereo not drawn), the half-maximal activity concentration (AC50) in [18] was 4.34 µM (active). Besides, the result in assay [1], in assay [4], in [5], in assay [9] and in [11] was inactive.
As for `CCN(CC)C(=O)c1cccc(C)c1`, the result in assay [1], in [2], in assay [3], in assay [4], in assay [5] and in assay [6] was inactive. Also, the result in assay [7], in assay [8], in assay [9] and in assay [11] was inactive.
As for `CCNc1nc(N)nc(Cl)n1`, the outcome in assay [18], in assay [15], in [1], in [2], in [3] and in [4] was inactive. Also, the result in assay [5], in assay [6], in [7], in assay [8], in assay [9] and in [11] was inactive.
